Reference: the supplement of paper PMC12645437, “Orthogonal IMiD-Degron Pairs Induce Selective Protein Degradation in Cells” (ACS Chemical Biology, 2025)
Whole data set: some 8,300 sequences, median “log2 fold change of degron read counts, EGFP-low vs EGFP+ sorted cells (limma voom), compound-induced degradation” near -1.1, cut for the highest 2% near 3.2. The sample as a whole holds a higher share of the highest values than the screen did.

T1: CRBN, Q96SW2
T1 chain: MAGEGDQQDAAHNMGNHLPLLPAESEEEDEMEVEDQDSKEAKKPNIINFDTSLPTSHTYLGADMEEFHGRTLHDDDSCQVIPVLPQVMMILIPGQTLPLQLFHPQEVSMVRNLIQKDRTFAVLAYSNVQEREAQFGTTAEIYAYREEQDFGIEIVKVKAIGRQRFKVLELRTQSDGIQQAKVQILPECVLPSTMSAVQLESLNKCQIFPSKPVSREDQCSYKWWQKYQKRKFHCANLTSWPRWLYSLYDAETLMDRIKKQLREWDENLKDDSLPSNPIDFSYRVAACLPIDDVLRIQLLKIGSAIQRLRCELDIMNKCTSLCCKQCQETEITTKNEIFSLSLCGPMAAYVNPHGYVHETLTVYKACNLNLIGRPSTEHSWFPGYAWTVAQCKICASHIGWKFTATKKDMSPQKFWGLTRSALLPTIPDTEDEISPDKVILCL


Target: T1, CRBN, Q96SW2
Test: log2 fold change of degron read counts, EGFP-low vs EGFP+ sorted cells (limma voom), compound-induced degradation; higher = more compound-induced degradation of the degron-EGFP fusion; degrons are variants of IKZF1/3 zinc finger 2; compound dose not given here
Settings: Jurkat, 18 h
Procedure: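 Pooled library of 8380 IKZF3 ZF2 degron mutants (positions 146-167 varied within the IKZF3 130-189 degron; only the varied core is printed, flanks not printed) fused to EGFP with IRES-mCherry, lentivirally expressed in Jurkat cells. mCherry+ cells were treated with one IMiD compound for 18 h (dose not stated) and FACS-sorted into EGFP-low and EGFP+ populations. Degron sequences were counted by NGS, and log2FC (EGFP-low vs EGFP+) was estimated by limma voom over 3 biological replicates.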

[1] = compound: compound 19 (5-tert-butyl-thalidomide)
[2] = compound: compound 22 (5-morpholino-thalidomide)
[3] = compound: compound 33 (diphenyl IMiD analogue)
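Also: pooled lentiviral library of zinc finger degron-EGFP fusions in mCherry-positive Jurkat cells, FACS-sorted after compound exposure, with degron abundance counted by next-generation sequencing.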

| Sequence | log2 fold change of degron read counts [1] | log2 fold change of degron read counts [2] | log2 fold change of degron read counts [3] | log2 fold change of degron read counts (compound: thalidomide) |
| --- | --- | --- | --- | --- |
| FSCDVCGAEFTQKGNLLRHIKL [46F_47S_49D_50V_52G_53A_54E_55F_67L_, Q9UKT9] | -0.733 | -1.36 | -1.13 | -1.96 |
| FNCNICGANFTQKGNLLRHIKL [46F_47N_49N_50I_52G_53A_54N_55F_67L_, Q9UKT9] | 0.662 | -0.0154 | -0.393 | -0.94 |
| FGCDQCGARFTQKGNLLRHIKL [46F_47G_49D_50Q_52G_53A_54R_55F_67L_, Q9UKT9] | -1.28 | -2.53 | -2.52 | -1.78 |
| FKCEICGRWFTQKGNLLRHIKL [46F_47K_49E_50I_52G_53R_54W_55F_67L_, Q9UKT9] | -2.8 | -3.25 | -3.01 | -2.58 |
| FWCNQCGRHFTQKGNLLRHIKL [46F_47W_49N_50Q_52G_53R_54H_55F_67L_, Q9UKT9] | -1.56 | -1.46 | -1.56 | -1.55 |
| FACPQCGAVFTQKGNLLRHIKL [46F_47A_49P_50Q_52G_53A_54V_55F_67L_, Q9UKT9] | 0.29 | -1.36 | -0.148 | -1.43 |
| FVCPICGHGFTQKGNLLRHIKL [46F_47V_49P_50I_52G_53H_54G_55F_67L_, Q9UKT9] | -2.33 | -2.2 | -1.88 | -0.905 |
| FLCEQCGAEFTQKGNLLRHIKL [46F_47L_49E_50Q_52G_53A_54E_55F_67L_, Q9UKT9] | -2.34 | -3.65 | -2.09 | -1.63 |
| FQCPQCGAYFTQKGNLLRHIKL [46F_47Q_49P_50Q_52G_53A_54Y_55F_67L_, Q9UKT9] | -1.88 | -1.45 | -0.995 | 1.25 |
| LYCPICGFVCTQKGNLLRHIKL [46L_47Y_49P_50I_52G_53F_54V_55C_67L_, Q9UKT9] | 3.29 | 3.49 | 2.29 | 1.2 |
| LCCPICGFVCTQKGNLLRHIKL [46L_47C_49P_50I_52G_53F_54V_55C_67L_, Q9UKT9] | 1.01 | 1.57 | 2.59 | 2.1 |
| LMCPICGFVCTQKGNLLRHIKL [46L_47M_49P_50I_52G_53F_54V_55C_67L_, Q9UKT9] | -0.234 | 0.389 | 2.08 | 1.67 |
| LTCPICGFVCTQKGNLLRHIKL [46L_47T_49P_50I_52G_53F_54V_55C_67L_, Q9UKT9] | 0.397 | 1.59 | 2.08 | 2.24 |
| LQCPICGFVCTQKGNLLRHIKL [46L_47Q_49P_50I_52G_53F_54V_55C_67L_, Q9UKT9] | 0.325 | 2.16 | 1.88 | 3.76 |
| LGCPICGFVCTQKGNLLRHIKL [46L_47G_49P_50I_52G_53F_54V_55C_67L_, Q9UKT9] | 3.04 | 1.82 | 1.33 | 0.747 |
| FICNICGADFTQKGNLLRHIKL [46F_47I_49N_50I_52G_53A_54D_55F_67L_, Q9UKT9] | -2.47 | -1.85 | -1.03 | -0.92 |
| FTCDVCGAIFTQKGNLLRHIKL [46F_47T_49D_50V_52G_53A_54I_55F_67L_, Q9UKT9] | -2.2 | -1.5 | -0.885 | -0.951 |
| FACEICGRYFTQKGNLLRHIKL [46F_47A_49E_50I_52G_53R_54Y_55F_67L_, Q9UKT9] | 1.02 | -1.33 | -1.87 | -1.22 |
| FQCPICGAMFTQKGNLLRHIKL [46F_47Q_49P_50I_52G_53A_54M_55F_67L_, Q9UKT9] | -0.249 | 2.56 | 2.51 | 3.62 |
| FGCPICGAMFTQKGNLLRHIKL [46F_47G_49P_50I_52G_53A_54M_55F_67L_, Q9UKT9] | 3.33 | 2.19 | 1.89 | 0.606 |
| FHCPICGAMFTQKGNLLRHIKL [46F_47H_49P_50I_52G_53A_54M_55F_67L_, Q9UKT9] | 1.97 | 1.9 | 1.34 | 0.306 |
| FVCPICGADFTQKGNLLRHIKL [46F_47V_49P_50I_52G_53A_54D_55F_67L_, Q9UKT9] | -1.19 | 1.3 | 1.21 | 1.95 |
| FVCPICGAMFTQKGNLLRHIKL [46F_47V_49P_50I_52G_53A_54M_55F_67L_, Q9UKT9] | -0.498 | 1.33 | 1.86 | 1.85 |
| FSCPICGAMFTQKGNLLRHIKL [46F_47S_49P_50I_52G_53A_54M_55F_67L_, Q9UKT9] | 1.66 | 1.01 | 1.5 | 0.771 |
| FSCPICGADFTQKGNLLRHIKL [46F_47S_49P_50I_52G_53A_54D_55F_67L_, Q9UKT9] | 1.3 | 0.182 | 1.52 | 0.227 |
| FQCPICGADFTQKGNLLRHIKL [46F_47Q_49P_50I_52G_53A_54D_55F_67L_, Q9UKT9] | 0.457 | 1.55 | 2.48 | 3.81 |
| FYCPICGAMFTQKGNLLRHIKL [46F_47Y_49P_50I_52G_53A_54M_55F_67L_, Q9UKT9] | 2.65 | 2.73 | 2.02 | 0.0372 |
| FGCNICGACFTQKGNLLRHIKL [46F_47G_49N_50I_52G_53A_54C_55F_67L_, Q9UKT9] | 1.07 | 2.09 | 1.61 | 0.355 |
